Reference: PMC7862700, “An all-to-all approach to the identification of sequence-specific readers for epigenetic DNA modifications on cytosine”

Tests used:
Assay in all cases: DAPPL (digital affinity profiling via proximity ligation, sequencing); 10 mM Tris-HCl pH 7.5, 50 mM NaCl, 1 mM DTT, 4% glycerol, room temperature, 30 min; GST-TFs on glutathione beads, 16-mer random dsDNA library, 0.1% formaldehyde crosslink after washing; high values mean tight binding
Settings in all cases: protein: recombinant; tags: N-terminal GST; dsDNA, one strand shown
[1] = target: T1, FEV (Homo sapiens, UniProt Q99581 1-238)
T1 sequence: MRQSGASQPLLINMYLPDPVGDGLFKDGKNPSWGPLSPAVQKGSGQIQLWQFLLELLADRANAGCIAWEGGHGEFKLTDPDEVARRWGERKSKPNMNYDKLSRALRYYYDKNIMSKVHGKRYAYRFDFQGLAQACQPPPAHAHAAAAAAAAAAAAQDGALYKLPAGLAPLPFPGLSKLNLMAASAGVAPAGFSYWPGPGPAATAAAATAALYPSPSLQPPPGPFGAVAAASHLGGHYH
How it was run: (§1)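 Binding signal is given per hexamer as its read frequency for a factor divided by its frequency in the tag-only sample. GST-fused human transcription factors were expressed in yeast, captured on glutathione beads, barcoded with DNA and pooled with that sample, then incubated with 200 nmole of a 16-mer random double-stranded DNA library in Tris/NaCl/DTT/glycerol buffer for 30 min at room temperature. The pools were then washed, crosslinked, proximity-ligated, amplified by PCR and sequenced on an Illumina NextSeq500.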

[2] = target: ETV5 (Homo sapiens, UniProt P41161 1-510)
Sequence of ETV5 (P41161 whole entry): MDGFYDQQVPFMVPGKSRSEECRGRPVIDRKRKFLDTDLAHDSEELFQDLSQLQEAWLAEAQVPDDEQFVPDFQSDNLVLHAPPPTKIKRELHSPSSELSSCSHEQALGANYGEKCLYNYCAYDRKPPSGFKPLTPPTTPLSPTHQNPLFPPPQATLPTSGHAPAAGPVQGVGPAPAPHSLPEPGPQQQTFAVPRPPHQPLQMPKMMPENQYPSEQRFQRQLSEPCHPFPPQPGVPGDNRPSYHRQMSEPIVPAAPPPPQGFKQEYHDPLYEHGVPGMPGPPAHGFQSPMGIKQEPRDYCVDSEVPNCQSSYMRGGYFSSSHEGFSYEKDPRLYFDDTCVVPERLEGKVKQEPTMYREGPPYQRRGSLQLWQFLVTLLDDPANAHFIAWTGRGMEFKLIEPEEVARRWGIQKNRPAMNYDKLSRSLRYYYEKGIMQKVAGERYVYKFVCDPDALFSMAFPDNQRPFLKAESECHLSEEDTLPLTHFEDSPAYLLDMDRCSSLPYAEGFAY
How it was run: as §1

[3] = target: T2, SPIC (Homo sapiens, UniProt Q8N5J4 1-248)
T2 sequence: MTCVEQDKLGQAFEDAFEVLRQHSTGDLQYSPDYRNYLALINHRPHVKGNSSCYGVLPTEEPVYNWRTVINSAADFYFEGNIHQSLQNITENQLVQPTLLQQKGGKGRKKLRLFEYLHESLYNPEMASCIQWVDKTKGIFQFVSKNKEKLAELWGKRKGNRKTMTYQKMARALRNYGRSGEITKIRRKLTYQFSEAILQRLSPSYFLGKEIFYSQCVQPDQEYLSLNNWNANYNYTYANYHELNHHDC
How it was run: as §1

[4] = target: ELF4 (Homo sapiens, UniProt Q99607 1-663)
Sequence of ELF4 (Q99607 whole entry): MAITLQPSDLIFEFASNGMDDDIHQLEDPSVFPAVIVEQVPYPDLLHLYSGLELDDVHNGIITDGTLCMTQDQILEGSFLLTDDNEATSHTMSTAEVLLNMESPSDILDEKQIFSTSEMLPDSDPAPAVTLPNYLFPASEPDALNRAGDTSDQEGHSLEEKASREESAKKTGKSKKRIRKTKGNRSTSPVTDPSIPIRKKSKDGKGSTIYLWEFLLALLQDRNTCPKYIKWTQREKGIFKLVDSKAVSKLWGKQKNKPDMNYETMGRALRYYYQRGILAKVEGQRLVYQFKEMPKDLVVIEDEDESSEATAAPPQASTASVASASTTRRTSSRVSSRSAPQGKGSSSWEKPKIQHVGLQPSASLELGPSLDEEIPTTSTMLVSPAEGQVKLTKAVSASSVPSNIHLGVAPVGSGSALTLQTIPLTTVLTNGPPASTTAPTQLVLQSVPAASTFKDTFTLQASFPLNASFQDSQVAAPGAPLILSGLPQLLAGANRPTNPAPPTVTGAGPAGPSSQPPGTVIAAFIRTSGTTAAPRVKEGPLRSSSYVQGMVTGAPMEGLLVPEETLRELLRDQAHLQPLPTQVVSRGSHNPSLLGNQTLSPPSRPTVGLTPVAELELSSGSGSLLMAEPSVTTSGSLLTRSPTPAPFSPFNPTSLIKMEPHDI
How it was run: as §1

[5] = target: T3, ELK4 (Homo sapiens, UniProt P28324-2 1-405)
T3 sequence: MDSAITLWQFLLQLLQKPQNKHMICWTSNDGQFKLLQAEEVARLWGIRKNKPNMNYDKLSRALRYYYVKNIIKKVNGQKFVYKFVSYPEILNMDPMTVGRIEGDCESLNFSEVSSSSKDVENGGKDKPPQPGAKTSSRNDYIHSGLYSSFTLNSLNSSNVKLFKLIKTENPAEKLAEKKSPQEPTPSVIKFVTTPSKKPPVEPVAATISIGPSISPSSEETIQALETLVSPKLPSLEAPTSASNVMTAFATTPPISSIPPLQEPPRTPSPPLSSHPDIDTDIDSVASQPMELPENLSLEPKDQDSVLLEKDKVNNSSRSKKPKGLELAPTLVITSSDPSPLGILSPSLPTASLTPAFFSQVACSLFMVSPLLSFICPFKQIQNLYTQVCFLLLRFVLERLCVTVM
How it was run: as §1

[6] = target: T4, ETV2 (Homo sapiens, UniProt O00321 1-342)
T4 sequence: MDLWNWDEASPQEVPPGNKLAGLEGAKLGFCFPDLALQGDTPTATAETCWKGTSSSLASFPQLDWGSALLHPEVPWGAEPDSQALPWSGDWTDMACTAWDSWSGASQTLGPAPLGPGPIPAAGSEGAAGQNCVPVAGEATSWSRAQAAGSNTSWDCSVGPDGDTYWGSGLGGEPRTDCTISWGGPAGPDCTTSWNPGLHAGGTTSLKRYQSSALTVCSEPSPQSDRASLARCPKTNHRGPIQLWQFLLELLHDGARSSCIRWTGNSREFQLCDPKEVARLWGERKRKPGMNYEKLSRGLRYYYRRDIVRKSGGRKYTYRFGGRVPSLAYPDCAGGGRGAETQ
How it was run: as §1

[7] = target: T5, ELF3 (Homo sapiens, UniProt P78545 1-371)
T5 sequence: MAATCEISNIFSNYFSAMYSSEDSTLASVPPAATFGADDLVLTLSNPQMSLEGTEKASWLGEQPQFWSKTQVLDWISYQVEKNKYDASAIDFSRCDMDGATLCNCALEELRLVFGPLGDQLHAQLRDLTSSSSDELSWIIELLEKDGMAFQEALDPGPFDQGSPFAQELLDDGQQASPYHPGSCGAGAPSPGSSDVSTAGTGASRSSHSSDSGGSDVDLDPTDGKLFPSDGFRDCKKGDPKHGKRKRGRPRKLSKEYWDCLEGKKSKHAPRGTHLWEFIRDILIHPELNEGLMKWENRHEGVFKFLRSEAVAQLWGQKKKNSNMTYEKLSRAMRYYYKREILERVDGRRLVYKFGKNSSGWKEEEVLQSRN
How it was run: as §1

[8] = target: ETV1 (Homo sapiens, UniProt P50549 1-477)
Sequence of ETV1 (P50549 whole entry): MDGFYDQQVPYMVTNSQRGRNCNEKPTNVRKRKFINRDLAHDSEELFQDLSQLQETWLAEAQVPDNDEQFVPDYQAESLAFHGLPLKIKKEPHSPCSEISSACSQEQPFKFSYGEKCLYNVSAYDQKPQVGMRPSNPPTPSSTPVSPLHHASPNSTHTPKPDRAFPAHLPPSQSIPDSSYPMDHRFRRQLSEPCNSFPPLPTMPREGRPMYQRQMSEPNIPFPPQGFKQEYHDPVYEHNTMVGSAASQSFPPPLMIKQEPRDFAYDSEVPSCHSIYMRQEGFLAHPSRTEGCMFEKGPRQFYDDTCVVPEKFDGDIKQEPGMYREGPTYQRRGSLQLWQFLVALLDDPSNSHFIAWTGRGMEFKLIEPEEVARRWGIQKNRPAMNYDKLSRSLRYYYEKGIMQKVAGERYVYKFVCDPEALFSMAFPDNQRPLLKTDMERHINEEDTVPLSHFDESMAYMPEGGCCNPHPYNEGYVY
How it was run: as §1

[9] = target: T6, ERF (Homo sapiens, UniProt P50548 1-548)
T6 sequence: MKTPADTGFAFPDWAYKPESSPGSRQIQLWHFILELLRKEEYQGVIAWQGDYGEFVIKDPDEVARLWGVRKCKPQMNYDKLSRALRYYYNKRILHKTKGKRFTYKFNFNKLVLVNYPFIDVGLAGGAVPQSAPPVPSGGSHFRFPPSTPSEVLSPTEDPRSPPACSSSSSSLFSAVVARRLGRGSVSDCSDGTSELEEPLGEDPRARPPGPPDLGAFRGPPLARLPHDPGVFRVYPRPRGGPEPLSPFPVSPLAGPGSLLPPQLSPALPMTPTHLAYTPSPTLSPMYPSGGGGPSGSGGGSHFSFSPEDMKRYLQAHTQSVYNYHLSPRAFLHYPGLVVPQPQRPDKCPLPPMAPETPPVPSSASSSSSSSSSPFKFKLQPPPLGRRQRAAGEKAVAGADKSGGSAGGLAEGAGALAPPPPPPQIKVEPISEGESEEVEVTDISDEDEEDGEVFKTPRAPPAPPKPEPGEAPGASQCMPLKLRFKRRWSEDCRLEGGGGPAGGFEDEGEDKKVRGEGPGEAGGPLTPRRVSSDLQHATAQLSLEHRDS
How it was run: as §1

[10] = target: T7, ETV3L (Homo sapiens, UniProt Q6ZN32 1-361)
T7 sequence: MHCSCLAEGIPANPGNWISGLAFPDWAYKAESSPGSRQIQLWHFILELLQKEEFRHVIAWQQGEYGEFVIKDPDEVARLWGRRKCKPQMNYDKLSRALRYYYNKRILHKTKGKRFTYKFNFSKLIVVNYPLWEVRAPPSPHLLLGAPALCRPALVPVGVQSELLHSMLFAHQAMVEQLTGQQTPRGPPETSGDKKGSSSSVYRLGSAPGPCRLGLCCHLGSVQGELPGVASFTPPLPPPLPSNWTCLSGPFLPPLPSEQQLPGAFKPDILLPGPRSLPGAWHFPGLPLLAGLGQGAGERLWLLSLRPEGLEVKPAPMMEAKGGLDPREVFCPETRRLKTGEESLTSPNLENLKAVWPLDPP
How it was run: as §1

[11] = target: T8, ETS2 (Homo sapiens, UniProt P15036 1-469)
T8 sequence: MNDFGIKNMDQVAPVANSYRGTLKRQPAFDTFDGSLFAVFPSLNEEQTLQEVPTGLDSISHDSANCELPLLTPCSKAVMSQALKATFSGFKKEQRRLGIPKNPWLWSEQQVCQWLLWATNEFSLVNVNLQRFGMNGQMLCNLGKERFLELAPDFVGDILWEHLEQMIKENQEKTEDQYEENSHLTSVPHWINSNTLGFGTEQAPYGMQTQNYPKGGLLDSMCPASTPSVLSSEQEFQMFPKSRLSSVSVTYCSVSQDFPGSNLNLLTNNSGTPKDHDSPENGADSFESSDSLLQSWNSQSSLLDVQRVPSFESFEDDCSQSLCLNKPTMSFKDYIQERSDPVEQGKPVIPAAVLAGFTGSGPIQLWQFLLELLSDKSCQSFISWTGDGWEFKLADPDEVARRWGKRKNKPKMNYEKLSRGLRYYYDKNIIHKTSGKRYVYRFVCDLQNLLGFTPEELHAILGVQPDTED
How it was run: as §1

[12] = target: T9, SPDEF (Homo sapiens, UniProt O95238 1-335)
T9 sequence: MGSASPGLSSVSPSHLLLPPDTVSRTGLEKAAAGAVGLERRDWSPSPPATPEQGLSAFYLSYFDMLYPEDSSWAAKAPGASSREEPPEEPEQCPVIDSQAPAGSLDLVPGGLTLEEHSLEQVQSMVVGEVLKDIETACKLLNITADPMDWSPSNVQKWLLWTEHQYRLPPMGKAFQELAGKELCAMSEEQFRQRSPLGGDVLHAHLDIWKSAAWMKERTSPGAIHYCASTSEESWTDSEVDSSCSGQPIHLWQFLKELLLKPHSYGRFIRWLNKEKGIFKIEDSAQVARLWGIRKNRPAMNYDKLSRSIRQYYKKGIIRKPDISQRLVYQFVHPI
How it was run: as §1

[13] = target: T10, ETV7 (Homo sapiens, UniProt Q9Y603 1-341)
T10 sequence: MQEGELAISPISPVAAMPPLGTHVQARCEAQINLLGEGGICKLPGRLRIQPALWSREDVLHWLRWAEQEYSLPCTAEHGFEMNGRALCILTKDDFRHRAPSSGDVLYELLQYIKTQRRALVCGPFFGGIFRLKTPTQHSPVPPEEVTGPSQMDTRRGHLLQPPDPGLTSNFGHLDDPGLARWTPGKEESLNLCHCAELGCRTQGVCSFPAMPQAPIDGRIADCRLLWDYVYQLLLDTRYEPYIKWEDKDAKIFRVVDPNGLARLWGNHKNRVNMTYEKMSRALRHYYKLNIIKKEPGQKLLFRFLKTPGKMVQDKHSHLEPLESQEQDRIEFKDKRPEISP
How it was run: as §1

[14] = target: T11, ELF5 (Homo sapiens, UniProt Q9UKW6-2 1-255)
T11 sequence: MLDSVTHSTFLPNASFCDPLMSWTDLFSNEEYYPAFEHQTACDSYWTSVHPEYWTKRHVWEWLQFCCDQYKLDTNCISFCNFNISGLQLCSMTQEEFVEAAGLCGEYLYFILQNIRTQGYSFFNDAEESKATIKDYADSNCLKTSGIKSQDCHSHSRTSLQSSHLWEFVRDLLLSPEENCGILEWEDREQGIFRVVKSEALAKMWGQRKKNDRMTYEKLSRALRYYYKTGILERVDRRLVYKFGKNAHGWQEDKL
How it was run: as §1

[15] = target: T12, ETV3 (Homo sapiens, UniProt P41162-2 1-143)
T12 sequence: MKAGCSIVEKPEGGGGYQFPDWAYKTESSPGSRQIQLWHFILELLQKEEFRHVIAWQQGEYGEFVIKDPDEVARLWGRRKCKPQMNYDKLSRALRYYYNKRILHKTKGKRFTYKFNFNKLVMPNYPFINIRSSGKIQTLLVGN
How it was run: as §1

[16] = target: ETV6 (Homo sapiens, UniProt P41212 1-452)
Sequence of ETV6 (P41212 whole entry): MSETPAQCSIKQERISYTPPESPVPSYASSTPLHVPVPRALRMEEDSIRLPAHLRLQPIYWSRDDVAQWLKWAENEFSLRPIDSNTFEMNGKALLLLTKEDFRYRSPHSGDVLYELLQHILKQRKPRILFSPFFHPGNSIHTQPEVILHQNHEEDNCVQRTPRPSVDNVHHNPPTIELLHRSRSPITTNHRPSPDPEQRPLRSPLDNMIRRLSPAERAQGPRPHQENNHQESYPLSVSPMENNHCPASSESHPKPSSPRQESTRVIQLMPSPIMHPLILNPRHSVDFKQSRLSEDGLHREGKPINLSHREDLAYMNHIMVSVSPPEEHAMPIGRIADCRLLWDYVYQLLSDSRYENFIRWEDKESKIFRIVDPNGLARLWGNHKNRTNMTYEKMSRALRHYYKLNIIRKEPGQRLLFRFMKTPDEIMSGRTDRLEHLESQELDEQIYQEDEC
How it was run: as §1

ACCGGA
binding signal [1]: 6.19 fold enrichment (6-mer frequency, TF over GST control) | binding signal [2]: 3.33 fold enrichment (6-mer frequency, TF over GST control) | binding signal [3]: 2.63 fold enrichment (6-mer frequency, TF over GST control) | binding signal [4]: 2.78 fold enrichment (6-mer frequency, TF over GST control) | binding signal [5]: 2.4 fold enrichment (6-mer frequency, TF over GST control) | binding signal [6]: 3.02 fold enrichment (6-mer frequency, TF over GST control) | binding signal [7]: 3.15 fold enrichment (6-mer frequency, TF over GST control) | binding signal [8]: 3.45 fold enrichment (6-mer frequency, TF over GST control) | binding signal [9]: 2.82 fold enrichment (6-mer frequency, TF over GST control) | binding signal [10]: 2.97 fold enrichment (6-mer frequency, TF over GST control) | binding signal [11]: 3.14 fold enrichment (6-mer frequency, TF over GST control) | binding signal [12]: 4.52 fold enrichment (6-mer frequency, TF over GST control) | binding signal [13]: 2.74 fold enrichment (6-mer frequency, TF over GST control) | binding signal [14]: 3.2 fold enrichment (6-mer frequency, TF over GST control) | binding signal [15]: 3.45 fold enrichment (6-mer frequency, TF over GST control) | binding signal [16]: 3.16 fold enrichment (6-mer frequency, TF over GST control)

ACACAT
binding signal [1]: 1.29 fold enrichment (6-mer frequency, TF over GST control) | binding signal [2]: 1.19 fold enrichment (6-mer frequency, TF over GST control) | binding signal [3]: 1.17 fold enrichment (6-mer frequency, TF over GST control) | binding signal [4]: 1.23 fold enrichment (6-mer frequency, TF over GST control) | binding signal [5]: 1.33 fold enrichment (6-mer frequency, TF over GST control) | binding signal [6]: 1.35 fold enrichment (6-mer frequency, TF over GST control) | binding signal [7]: 1.28 fold enrichment (6-mer frequency, TF over GST control) | binding signal [8]: 1.23 fold enrichment (6-mer frequency, TF over GST control) | binding signal [9]: 1.29 fold enrichment (6-mer frequency, TF over GST control) | binding signal [10]: 1.23 fold enrichment (6-mer frequency, TF over GST control) | binding signal [11]: 1.27 fold enrichment (6-mer frequency, TF over GST control) | binding signal [12]: 1.31 fold enrichment (6-mer frequency, TF over GST control) | binding signal [13]: 1.27 fold enrichment (6-mer frequency, TF over GST control) | binding signal [14]: 1.23 fold enrichment (6-mer frequency, TF over GST control) | binding signal [15]: 1.2 fold enrichment (6-mer frequency, TF over GST control) | binding signal [16]: 1.22 fold enrichment (6-mer frequency, TF over GST control)
